Assay results from PubChem BioAssay AID1159580 (chemical genetic matrix, 2015).
Values joined by “and” are separate entries in the source; they are usually repeats but may differ in a detail not shown here. Identical values can stand only once. The campaign covered roughly 5,500 compounds. About 2,000 (36%) were called active. Roughly 18% stayed inconclusive and do not appear here. No stated cut-off is given here; in the data, active means normalized growth mostly below about 0.91 (no sharp cut-off); inconclusive means no clear call, values can overlap the other calls; inactive means mostly above about 0.92. The list shows a part of the results.

Assay: chemical genetic growth profiling, strain panel (AID 1159580);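 further: tested at 20 µM; growth read once vehicle control cultures reached saturation at 30 °C; 1 = growth at the plate median or of vehicle wells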
Conditions: S. cerevisiae deletion strains, growth OD

Measured: normalized growth

CCOc1ccc(Cc2nccc3cc(OCC)c(OCC)cc23)cc1OCC
inactive: locus YAL013W, strain DEP1, stronger effect = lower value 0.976 | locus YAL021C, strain ccr4, stronger effect = lower value 0.946 | locus YAL026C, strain drs2, stronger effect = lower value 0.974 | locus YAL030W, strain snc1, stronger effect = lower value 0.99 | locus YBL061C, strain skt5, stronger effect = lower value 0.968 | locus YBR009C, strain hhf1, stronger effect = lower value 0.975 | locus YBR021W, strain FUR4, stronger effect = lower value 0.961 | locus YBR023C, strain chs3, stronger effect = lower value 0.974 | locus YBR171W, strain sec66, stronger effect = lower value 0.965 | locus YBR229C, strain ROT2, stronger effect = lower value 0.969 | locus YBR231C, strain swc5, stronger effect = lower value 0.998 | locus YBR279W, strain paf1, stronger effect = lower value 0.989 | locus YCL011C, strain gbp2, stronger effect = lower value 0.993 | locus YCL016C, strain dcc1, stronger effect = lower value 0.981 | locus YCL029C, strain bik1, stronger effect = lower value 0.952 | locus YCL069W, strain vba3, stronger effect = lower value 0.99 | locus YCR088W, strain abp1, stronger effect = lower value 0.969 | locus YDL005C, strain med2, stronger effect = lower value 0.989 | locus YDL035C, strain GPR1, stronger effect = lower value 0.956 | locus YDL040C, strain nat1, stronger effect = lower value 0.976 | locus YDL074C, strain BRE1, stronger effect = lower value 0.855 | locus YDL101C, strain DUN1, stronger effect = lower value 0.956 | locus YDL134C, strain PPH21, stronger effect = lower value 0.939 | locus YDL185W, strain tfp1, stronger effect = lower value 0.994 | locus YDL192W, strain arf1, stronger effect = lower value 0.958 | locus YDR001C, strain nth1, stronger effect = lower value 0.977 | locus YDR069C, strain doa4, stronger effect = lower value 0.982 | locus YDR101C, strain arx1, stronger effect = lower value 0.967 | locus YDR137W, strain rgp1, stronger effect = lower value 0.89 | locus YDR150W, strain NUM1, stronger effect = lower value 0.994 | locus YDR159W, strain sac3, stronger effect = lower value 0.892 | locus YDR162C, strain NBP2, stronger effect = lower value 0.945 | locus YDR195W, strain ref2 1.05 | locus YDR297W, strain sur2, stronger effect = lower value 0.976 | locus YDR318W, strain mcm21, stronger effect = lower value 0.931 | locus YDR334W, strain swr1, stronger effect = lower value 0.974 | locus YDR335W, strain msn5, stronger effect = lower value 0.985 | locus YDR388W, stronger effect = lower value 0.954 | locus YDR392W, strain spt3, stronger effect = lower value 0.866 | locus YDR502C, strain sam2, stronger effect = lower value 0.96 | locus YEL003W, strain gim4, stronger effect = lower value 0.963 | locus YEL037C, strain rad23, stronger effect = lower value 0.956 | locus YEL061C, strain CIN8 (second series), stronger effect = lower value 0.959 | locus YEL061C, strain CIN8, stronger effect = lower value 0.986 | locus YER015W, strain faa2, stronger effect = lower value 0.965 | locus YER016W, strain bim1, stronger effect = lower value 0.962 | locus YER110C, stronger effect = lower value 0.968 | locus YER111C, strain swi4, stronger effect = lower value 0.972 | locus YER155C, strain BEM2 (second series), stronger effect = lower value 0.913 | locus YER155C, strain BEM2, stronger effect = lower value 0.99 | locus YER167W, strain BCK2, stronger effect = lower value 0.956 | locus YFR010W, strain ubp6, stronger effect = lower value 0.97 | locus YGL078C, strain dbp3, stronger effect = lower value 0.985 | locus YGL086W, strain mad1, stronger effect = lower value 0.962 | locus YGL167C, strain pmr1, stronger effect = lower value 0.969 | locus YGL173C, strain kem1, stronger effect = lower value 0.966 | locus YGL227W, strain vid30, stronger effect = lower value 0.998 | locus YGL240W, strain doc1, stronger effect = lower value 0.962 | locus YGL248W, strain PDE1, stronger effect = lower value 0.944 | locus YGL253W, strain hxk2, stronger effect = lower value 0.986 | locus YGR078C, strain PAC10, stronger effect = lower value 0.899 | locus YGR135W, strain pre9, stronger effect = lower value 0.92 | locus YGR229C, strain SMI1, stronger effect = lower value 0.91 | locus YGR252W, strain gcn5, stronger effect = lower value 0.776 | locus YHR013C, strain ard1, stronger effect = lower value 0.955 | locus YHR027C, strain rpn1, stronger effect = lower value 0.983 | locus YHR030C, strain SLT2, stronger effect = lower value 0.977 and 0.969 | locus YHR079C, strain IRE1 (second series), stronger effect = lower value 0.954 | locus YHR079C, strain IRE1, stronger effect = lower value 0.939 | locus YHR094C, strain hxt1, stronger effect = lower value 0.977 | locus YHR129C, strain ARP1, stronger effect = lower value 0.978 | locus YHR142W, strain chs7, stronger effect = lower value 0.923 | locus YHR200W, strain rpn10, stronger effect = lower value 0.948 | locus YIL066C, strain RNR3, stronger effect = lower value 0.935 | locus YIL073C, strain SPO22, stronger effect = lower value 0.962 | locus YIL125W, strain kgd1, stronger effect = lower value 0.978 | locus YIR030C, strain dcg1, stronger effect = lower value 0.971 | locus YJL092W, strain hpr5, stronger effect = lower value 0.99 | locus YJL095W, strain BCK1 (second series), stronger effect = lower value 0.968 | locus YJL095W, strain BCK1, stronger effect = lower value 0.882 and 0.963 | locus YJL115W, strain asf1, stronger effect = lower value 0.995 | locus YJL129C, strain trk1, stronger effect = lower value 0.896 | locus YJL134W, strain LCB3, stronger effect = lower value 0.985 | locus YJL154C, strain vps35, stronger effect = lower value 0.973 | locus YJL164C, strain tpk1, stronger effect = lower value 0.973 | locus YJL166W, strain qcr8, stronger effect = lower value 0.967 | locus YJL168C, strain set2, stronger effect = lower value 0.973 | locus YJL187C, strain SWE1 (second series), stronger effect = lower value 0.912 | locus YJR043C, strain POL32, stronger effect = lower value 0.943 | locus YJR066W, strain TOR1, stronger effect = lower value 0.9
